In PubChem BioAssay (NCI):
About 83,000 compounds went through this panel and 20% of them were active in at least one assay; those are over-represented in the sample as a whole.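 96-well plates, one dose, 48 hours. Percent growth reported; active if below 10.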 A number with no mark means an inactive call. Activity calls are given as the source filed them.

These molecules were tested on LOX IMVI melanoma (assay: NCI-60 one-dose screen, 48 h (100 = growth as untreated, 0 = no growth, -100 = all killed)). Details: 10 µM unless noted.
Experimental: Growth inhibition of the LOX IMVI human tumor cell line is measured as a screen for anti-cancer activity. Cells are grown in 96 well plates and exposed to the test compound for 48 hours. Compounds are tested at a single concentration, which is 10^-5 M for most compounds. The reported endpoint is percent growth (GI% or GIPRCNT), where numbers from 0 - 100% represent growth inhibition, and numbers from -100% - 0 represent cell death. For example, a value of 40 represents 60% growth inhibition. A value of 0 means no net growth occurred over the course of the experiment. A value of -40 indicates 40% of cells at the beginning of the experiment died by the end of the experiment. A value of -100 means all cells are dead at the end of the experiment.
NCI-60 Human Tumor Cell Lines Screen was performed using the standard one-dose NCI protocol, which is described in more detail at https://dtp.cancer.gov/discovery_development/nci-60/default.htm.
Compounds with GIPRCNT values below 10 were considered active. Activity score was based on GIPRCNT using the following formula: […]
Score is 0 for GIPRCNT values of 100 or above, 50 for GIPRCNT values of 0, and 100 for GIPRCNT values of -100.
`O=[N+]([O-])c1ccc(Cl)c(-c2cc(CCCCO)on2)c1` gave a growth of 97.6%. Molecule `COC(=O)/C=C1\S/C(=N\Nc2ccc([N+](=O)[O-])cc2[N+](=O)[O-])N(C2CCCCC2)C1=O` has a growth of 72.4%. In the case of `O=c1c2cc(F)ccc2sc2c(N3CCCCC3)nc3ccccc3c12`, the growth is reported as 97.1%. `Oc1ccc(Cl)cc1Cc1cc(Cl)cc(Cl)c1O` was tested, and the growth was 20.2%. `O=c1ccc(N=Nc2ccccc2)ccc1Cl` was tested, and the growth was -77.1% (active). With `CCOc1c(B(O)O)cccc1-c1nc2ccc3[nH]ncc3c2c2c1CCCC2` the growth was 37%. Work on `Cc1cc(O)c(C2=NN(c3ccc(S(N)(=O)=O)cc3)C(/C=C/c3ccccc3)C2)cc1Cl` (stereo not given) yielded a growth of 18.5%. With `CCCCCCCCCCCCCCCCCCOc1ccc(CC(=O)OCC[N+]2(C)CCCCC2)cc1` the growth was 94.7%. With `CCCCCCNC(=O)Oc1ccc(/C(=C(\C)c2ccc(OC)cc2)c2ccc(OCCN3CCCCC3)cc2)cc1` the growth was 24.5%. With `O=C(CCN1C(=O)/C(=C/c2ccc(O)cc2)SC1=S)Nc1ccc(Cl)cc1` the growth was 97.8%. For `CNc1nc2c(s1)C(c1cc(F)ccc1F)CC(=O)N2` (stereo not given), the growth was 73.4%. For `COc1ccc2sc3c(NCCCN(C)C)nc4ccccc4c3c(=O)c2c1`, the growth was -100% (active). `CN(C)CC#Cc1ccc2ncc(C#N)c(Nc3ccc(F)c(Cl)c3)c2c1` gave a growth of 49%. For `COc1c(B(O)O)cc(F)cc1-c1nc2ccc3[nH]ncc3c2c2c1CCCC2`, the growth was 2.28% (active). With `CCN1C(=O)N(CC)C2Nn3c(s/c(=C4\C(=O)Nc5ccccc54)c3=O)=NC21` (stereo not given) the growth was 56.9%. In the case of `CC([C@H]1CCC2C3CCC4C(=O)C(NC=O)=CC[C@]4(C)C3CC[C@@]21C)N(C)C` (stereo not given in full), the growth is reported as -37.2% (active). In the case of `CCOC(=O)Nc1ccc(-c2nc(-c3cccc(OCCN4CCOCC4)c3)c(-c3ccnc(Br)c3)[nH]2)cc1`, the growth is reported as 14.1%. `COc1ccc(-c2nc3sc(-c4ccc(Cl)cc4)cn3n2)cc1` gave a growth of 54.2%. For `COc1ccc(/C=N/Nc2cc(=O)[nH]c3ccc(C)cc23)cc1`, the growth was 91.5%. `CCCCCCN1C(=O)/C(=c2\sc3n(c2=O)C2C(NN=3)N(CC)C(=O)N2CC)c2ccccc21` (stereo not given) was tested, and the growth was -23% (active). `NCCCNc1nc2ccccc2c2c(=O)c3cc(C(F)(F)F)ccc3sc12` was tested, and the growth was -97.7% (active). Molecule `CC(=O)CC[C@H]1C(=O)N[C@@H](C(C)C)C(=O)N[C@@H](Cc2cc(O)cc(F)c2)C(=O)N2CCC[C@H](N2)C(=O)O[C@H](/C(C)=C/C=C/C(=O)OC(C)(C)C)C/C=C/C=C/[C@H](O)[C@H](C)[C@H]1O` has a growth of 48.6%. `Cc1cc2[nH]c(=O)c3c4ncccc4cn3c2cc1C` was tested, and the growth was -83.3% (active). Work on `Nc1ccccc1-c1cc2c(c3c1[nH]c1ccccc13)CCCCC2` yielded a growth of 86.7%. In the case of `Cn1cc(C(=O)c2nc(-c3cn(C)c4ccc(F)cc34)no2)c2cc(F)ccc21`, the growth is reported as 97.4%. For `O=C1CCC/C=C\C[C@H]2C=CC(=O)/C2=C/C[C@H](CCc2cccc(C(F)(F)F)c2)O1`, the growth was -72.6% (active). Work on `Cc1nn(-c2ccccc2)c(-n2ccnc2)c1/C=N/Nc1nc(-c2ccc(F)cc2)cs1` yielded a growth of 83.7%. Molecule `OC(COc1ccccc1)CN1CCN(c2ccc(Cl)cc2)CC1` (stereo not given) has a growth of 101%. In the case of `O=c1c2cc(C(F)(F)F)ccc2sc2c(NCCCNCCO)nc3ccccc3c12`, the growth is reported as -95.6% (active). For `Cc1ccc(/C=C2\Oc3ccc(O)c(O)c3C2=O)cc1`, the growth was 16.9%. For `COc1cccc(-c2nc(-c3ccc(NC(=O)C(C)C)cc3)[nH]c2-c2ccnc(Br)c2)c1`, the growth was 15.2%. With `CC1(C)C2CC1C1(/C=N/NC(N)=S)C(C2)C(C#N)(C#N)C1(C#N)C#N` (stereo not given) the growth was 50.1%. `Cc1nc2ccccc2n1CC1C(=O)NC(=O)NC1=O` was tested, and the growth was 100%. `CC(=O)Oc1ccccc1C(=O)N=C1[Se]CCCN1C(=O)c1ccccc1OC(C)=O` was tested, and the growth was -64.1% (active). For `NCCCNc1nc2ccccc2c2c(=O)c3cc(OC(F)(F)F)ccc3sc12`, the growth was -97.3% (active). `C=C1C(=O)O[C@H]2[C@H]1CC/C(COC(=O)CCSSCCC(=O)OC/C1=C/CC[C@@]3(C)O[C@H]3[C@H]3OC(=O)C(=C)[C@@H]3CC1)=C\CC[C@@]1(C)O[C@@H]21` was tested, and the growth was -75.8% (active). `CCOC(=O)c1nc(Nc2ccc(C(C)=O)cc2)sc1C` gave a growth of 99.9%. `Cc1ccc(C(=O)NCCNc2nccc(-c3c(-c4cccc(F)c4)nc4sccn34)n2)cc1` was tested, and the growth was 39.4%. In the case of `Cc1cc2nc3ccc(N=Nc4ccc(N(C)C)cc4)cc3n(-c3ccccc3)c-2cc1=N`, the growth is reported as -66.5% (active). In the case of `CCc1ccc(Oc2c(-c3ccc(OCc4ccc(Cl)cc4)cc3O)nn(C)c2C(F)(F)F)cc1`, the growth is reported as -24.6% (active).
